Data on 21 compounds can be found in PubChem BioAssay AID2174 (The Scripps Research Institute Molecular Screening Center, 2009).

The campaign covered roughly 320,000 compounds. About 500 (0.16%) were called active. This is one part of a sample in which actives are shown more often than they occur. Unmarked numbers belong to inactive results.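 Rule for the calls: active = inhibition above the mean of all tested compounds plus 3 SD, set per campaign (cut at about 14% in these data); inactive = the rest.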

In general, inhibition refers to the change of the read-out against control, counted positive when it falls.

The assay deals with Acyl-protein thioesterase 1 (Homo sapiens) (UniProt O75608). Briefly: LYPLA1 inhibitors, primary screen, counter-screen for PME1 inhibitor project, biochemical, fluorescence polarization, FP-Rh probe ABPP (AID 2174).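 Note: inhibitors block serine hydrolase probe labeling of LYPLA1 so polarization falls; 0% = enzyme with DMSO and 100% = wells lacking LYPLA1.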 The conditions noted are these: recombinant LYPLA1, FP-Rh probe fluorescence polarization; at 5.9 µM; active compounds read high. (In general: The purpose of a counterscreen is to sort out artefacts and off-target activity.)
Chain of Acyl-protein thioesterase 1 (Homo sapiens) (O75608 whole entry, looked up): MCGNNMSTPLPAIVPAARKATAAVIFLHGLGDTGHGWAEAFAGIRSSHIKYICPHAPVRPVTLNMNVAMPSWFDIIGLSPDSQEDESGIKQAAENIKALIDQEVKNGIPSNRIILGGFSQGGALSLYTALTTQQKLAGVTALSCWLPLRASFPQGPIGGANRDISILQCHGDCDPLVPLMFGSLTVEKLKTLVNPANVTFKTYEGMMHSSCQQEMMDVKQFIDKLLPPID
Take `COCCNc1nc2nonc2nc1N1CCCC1c1nccs1` (stereo unspecified): the inhibition was 1.24%.
As for `COC(=O)[C@@H]1CC[C@H](C)[C@@H](c2ccc(C)cc2)N1C(=O)c1ccc(/C=N/O[C@H](C)c2cn([C@@H]3COC[C@H]3O)nn2)cc1`, the inhibition is -1.13%.
Take `CC(=O)N1C(C)c2ccccc2C(C)(C)CC12CCCCC2` (stereo unspecified): the inhibition is 0.06%.
The value for `Cc1ccsc1/C=C1\SC(N2CCOCC2)=NC1=O` was -3.19%.
As to `O=c1[nH][nH]c(C(F)(F)F)c1C=NCc1ccccc1Cl`, the inhibition was 1.78%.
For `CCOC(=O)C1(CC2CCCCO2)CCN(Cc2nc(-c3cccs3)oc2C)CC1` (stereo unspecified) the value was -3.08%; for `CCN1C(=NCCc2cccnc2)N[C@@H](c2ccccc2)C(C(=O)OC)=C1C`, -0.51%.
The value for `Cc1ccc(N2CCN(C3=NC(=O)/C(=C\c4cccs4)S3)CC2)cc1` was 29% (active); that for `O=C(NCc1ccccc1)[C@H]1C[C@@H]1[C@H](NP(=O)(c1ccccc1)c1ccccc1)c1ccccc1` was -4.27%; that for `O=C(c1ccc(-c2ccccc2)cc1)C1CCCN(C(=O)c2cncs2)C1` (stereo unspecified) was 24% (active).
The value for `COc1ccc2c(c1)[C@H]1[C@H](CO2)[C@H](c2ccccc2)[C@]2(C)C(=O)Nc3cc(F)c(F)cc3C(=O)N12` was -14.6%; that for `O=C(COc1ccc2ccccc2c1)N1CCN(C(=O)c2cccs2)CC1` was 1.27%; that for `CCN1C(=O)/C(=c2\s/c(=C3\Sc4ccccc4N3C)c(=O)n2C)N(C)C1=S` was -0.75%.
With `COc1cccc(CNS(=O)(=O)c2csc(C(N)=O)c2)c1`, the inhibition was -2.15%.
The value for `O=C(Nc1cccc(Cl)c1)c1cncn1-c1ccc(F)cc1` was -4.38%; that for `CCN(CC)S(=O)(=O)c1ccc(N2CCOCC2)c(NC(=O)c2ccc(=O)n(C)n2)c1` was 3.13%; that for `O=C(COc1ccccc1Cl)Nc1ccc(C(=O)c2ccc(C(=O)O)cc2)cc1` was 0.16%.
For `O=C(CCNS(=O)(=O)c1ccccc1C(F)(F)F)Nc1ccncc1` the value was -2.82%; for `O=c1[nH]n(-c2cccc(Cl)c2)c2ncccc12`, 29.8% (active); for `CCOc1ccc2ccccc2c1/C=N/NC(=O)c1c(C)cc(C)[nH]c1=O`, -5.43%.
The value for `CC1Cn2c(nnc2-c2cccs2)S1` (stereo unspecified) was -1.86%.
